# A selection: hits, their analogues and other compounds. The true share with any hit is near 8%.
# Lassa entry inh – qHTS for Inhibitors of binding or entry into cells for Lassa Virus | Lassa virus pseudotype entry inhibition, cell reporter | Potency, µM (top dose mostly 37.9 µM), for inactives: at the highest dose activity change, negative = inhibition, usual class: inhibitors | hit rate 1.2% among 300,000 | AID 540256, 2011; calls by dose curve; tested in HEK293 cells; further: potency means the concentration at half of the fitted maximal effect; on the % scale 0 is the no-effect control and ±100 the full control effect; nearly all actives have a fitted effect of over 50% in size
# MARV entry inh – qHTS for inhibitors of binding or entry into cells for Marburg Virus; Potency, µM (highest dose often 37.8 µM), for the others: top-dose activity change, negative = inhibition, hits mostly inhibitors; hit rate 1.8% among 300,000; Marburg virus pseudotyped entry inhibition, cell reporter; calls by dose curve; tested in HEK293 cells; further: potency means the concentration at half of the fitted maximal effect; on the % scale 0 is the no-effect control and ±100 the full control effect
# FMDV inh – High Throughput Screening for Foot and Mouth Disease Virus Antivirals; Potency, µM (doses to about 57.9 µM), for inactives: top-dose activity change, negative = inhibition, most hits filed as inhibitors; hit rate 1.2% among 410,000; AID 1159524, 2015; FMDV antiviral cell-based qHTS; calls by dose curve; tested in HEK293T cells; further: read-out not given here; potency means the concentration at half of the fitted maximal effect; on the % scale 0 is the no-effect control and ±100 the full control effect; nearly all actives have a fitted effect of over 45% in size
# SARS PLP yeast – qHTS of Yeast-based Assay for SARS-CoV PLP. hit rate 0.19% among 330,000. Potency, µM (doses to about 32.9 µM), for the others: top-dose activity, positive = growth rescue, hits mostly activators. S. cerevisiae expressing SARS-CoV PLpro, growth rescue. AID 485353, 2010; calls by dose curve; further: potency means the concentration at half of the fitted maximal effect; 0% is about no effect; nearly all actives have a fitted effect of over 55% in size
# HCV inhibitor – qHTS Assay for Inhibitors of Hepatitis C Virus (HCV); Potency, µM (top dose mostly 41.8 µM), inactives show at the top dose activity change, negative = inhibition, hits mostly inhibitors; hit rate 3.4% among 340,000; Huh7.5.1 HCVcc-Cre infection, luciferase reporter, 44 h; active means well fitted inhibition curve with a large enough effect; inconclusive means small, poorly fitted or top-dose-only effect, or another doubt; inactive means no such curve, though single readings can be large or run the other way; further: potency means the concentration at half of the fitted maximal effect; on the % scale 0 is the no-effect control and ±100 the full control effect
#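 Seed cells (1,000/well) for 4 h; treat with compound and infect with HCVcc-Cre, moi about 0.5. Incubate 44 h, then detect luciferase activity.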
# HCMV inh – qHTS Assay for inhibitors of the human cytomegalovirus (HCMV); HFF cells, HCMV-luciferase reporter, 72 h; stronger effect = lower value; AID 1259415, 2018; hit rate 4.5% among 410,000; activity change, negative = inhibition, % at 57.5 µM; in the data active means activity change below about -60%; inconclusive means no clear call, values can overlap the other calls; inactive means above about -39%; further: on the % scale 0 is the no-effect control and ±100 the full control effect
#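 Human foreskin fibroblasts infected with luciferase-reporter HCMV at MOI 1 PFU/cell, compounds at two doses. Luciferase measured 72 h post infection; normalized to buffer-only basal and Salinomycin (10uM) controls.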
# Active calls of the source: *; ? = inconclusive; nt = no result shown; [ ] = remark or other dose.
SMILES,Lassa entry inh,MARV entry inh,FMDV inh,SARS PLP yeast,HCV inhibitor,HCMV inh
Clc1ccc2c(SCC3CO3)c3ccccc3nc2c1 (stereo not drawn),20µM*,?,?,nt,?,-37
CCOC(=O)N1CCC(NC(=O)c2ccc3c(c2)N(Cc2ccccc2)C(=O)c2ccccc2S3=O)CC1 (stereo not drawn),15%[46.1 µM],-1%[46.1 µM],2%,nt,nt,17
CCOC(=O)c1cc(C)n(CC2CCC(C(=O)Nc3ccc(C)cc3)CC2)c1C (stereo not drawn),8%[46.1 µM],nt,-29%,nt,nt,-1
CCCC/C(O)=C/c1nc2ccccc2[nH]c1=O,5%,17%,14%,0%,3%,-79*
Cc1c(C(=O)NCc2ccc3c(c2)OCCO3)sc(=O)n1Cc1cccc(C(F)(F)F)c1,nt,nt,-20%,nt,nt,-79*
Cn1c(=O)oc2cc(S(=O)(=O)NC(Cc3ccccc3)C(=O)Nc3ccc(F)c(Cl)c3)ccc21 (stereo not drawn),?,?,2%,nt,nt,0
O=C(CS(=O)(=O)c1cccc2nsnc12)NCc1ccccc1Cl,-13%[46.1 µM],nt,-10%,nt,nt,1
CS(=O)(=O)c1nc(-c2ccc(Br)cc2)cc(-c2ccccc2)c1C#N,5.8µM*,?,?,6%,?,-99*
O=C(Nc1cccc(Cl)c1)Nc1nnc(-c2ccncc2)s1,?,?,?,7%,?,-98*
COc1ccc2c(c1)CO[C@H]([C@H](O)COC(C)=O)[C@H]2C=Cc1ccccc1,nt,-2%[14.2 µM],nt,nt,nt,nt
O=S(=O)(CCSc1ccc(C(F)(F)F)cn1)c1ccccc1,nt,nt,14%,0%,-3%,-60*
Cc1cccc(OCc2nc3c4c(ncn3n2)-c2ccccc2CC42CCCC2)c1,5%,29%,-26%,10%,5%,-32
CC(=O)Nc1c(Cl)cc2c(c1Cl)Cc1ccccc1-2,6%,?,24%,nt,?,-10
COc1ccc(N(C(C)C(=O)N2CCC(Cc3ccccc3)CC2)S(C)(=O)=O)cc1 (stereo not drawn),?,?,11µM*,-1%,8.9µM*,-74*
Cn1cccc1/C=C1\Cc2ccccc2C1=O,nt,nt,56%,-3%,?,101
NC(=O)C1CCN(c2nc(-c3ccccc3Br)cs2)CC1,nt,nt,67%,-3%,nt,-74*
O=c1cc(CSc2ccc(Cl)cc2)nc(-c2ccccn2)[nH]1,nt,nt,?,-5%,?,-61*
CC(=O)c1ccc(Nc2nc(-c3ccccc3)nc3ccccc23)cc1,-1%[46.1 µM],-6%[46.1 µM],-27%,nt,?,13
CC(C)(C)n1nc2c(c1NC(=O)c1ccc([N+](=O)[O-])cc1)CS(=O)(=O)C2,5%[46.1 µM],17%[46.1 µM],-8%,-1%,20%,-2
CC12CCC(C(=O)NCc3ccccc3)(OC1=O)C2(C)C (stereo not drawn),0%,?,10%,-3%,16%,2
CC(C)(C)c1nc(SCC(=O)NCc2ccco2)c2ccccc2n1,0%,-22%,-23%,-7%,?,-88*
O=[N+]([O-])c1ccc(Oc2cnc3ccccc3n2)cc1,4%,-2%[46.1 µM],17%,0%,-17%,-63*
COc1ccc(CNC(=O)C2CCN(C(=O)c3csc(Nc4ccc(C)cc4)n3)CC2)cc1,nt,?,25µM*,2%,11µM*,-7
O=C(Oc1ccc(F)cc1)c1cccnc1,nt,nt,-11%,-1%,2%,-4
CN1OC(C)(CC(=O)Nc2ccccc2)N=C1c1ccc(Br)cc1 (stereo not drawn),nt,nt,nt,nt,nt,-12
SMILES,Lassa entry inh,MARV entry inh,FMDV inh,SARS PLP yeast,HCV inhibitor,HCMV inh
Cc1cc(=O)n2nc(N(C)CC(=O)NCc3ccc(Cl)cc3)sc2n1,25%[46.1 µM],20%[46.1 µM],3%,nt,nt,11
O=C(Nc1nc2ccc(Cl)cc2s1)c1ccco1,11µM*,?,-20%,-15%,6%,43
COc1cccc(CNCc2ccccn2)c1OC,-1%,-1%,nt,-3%,-7%,-61*
O=S(=O)(c1cc(F)ccc1F)N1CCC2(CC1)OCCO2,nt,nt,-13%,-4%,12%,-28
CCc1ccccc1NC(=O)c1ccc(CN2C(=O)CCn3nc(C)cc32)cc1,-17%[46.1 µM],nt,-25%,nt,nt,-2
Nc1cc(-c2ccc(Br)cc2)nn1Cc1ccccc1,?,-24%[46.1 µM],-11%,-1%,1.3µM*,-77*
COCc1cc(N2CCN(c3ccccc3F)CC2)nc(-c2ccccc2)n1,-2%,15%[46.1 µM],-11%,-8%,?,-17
Cc1c(Cl)cccc1NC(=O)CCCCCN1C(=O)CCC1=O,-2%,7%,14%,1%,13%,26
C=CCn1c(SCCOc2ccccc2)nnc1C(C)NC(=O)c1ccccc1 (stereo not drawn),-2%,2%,-22%,3%,-15%,18
COCCCNCCC(CCC(C)C)c1ccc2c(c1)OCO2 (stereo not drawn),?,?,19%,-2%,14µM*,11
Cc1ncc2c(c1CNS(=O)(=O)N(C)C)CCN(C(=O)/C=C/c1ccccc1F)C2,nt,nt,-4%,nt,nt,nt
CC1CC(C)CN(S(=O)(=O)c2ccc(C(=O)Nc3nnc(-c4cccs4)o3)cc2)C1 (stereo not drawn),?,7.9µM*,-22%,0%,?,-70*
COc1ccc(/C=N/Nc2nnc(-c3ccccc3)c(=O)[nH]2)cc1,?,2%,6%,-5%,6%,-100*
OCCNCCCOc1ccc(Cl)cc1Br,-7%,21µM*,-26%,-12%,-13%,20
CCN1CCN(C(c2cccc(OC)c2OC)c2nnnn2Cc2ccco2)CC1 (stereo not drawn),3%,0%[46.1 µM],-8%,-2%,-9%,-83*
